# LAP4-GFP MLPCN: modulators of TOR pathway LAP4-GFP in S. cerevisiae; hit rate 0.34% among 320,000; GFP response vs DMSO, % at 10 µM; S. cerevisiae LAP4-GFP multiplex, flow cytometry GFP, 3 h; median GFP as percent of DMSO wells;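 active means GFP response vs DMSO above a set limit, about the screen mean plus 3 SD, cut at about 150% in these data; inconclusive means under 70 cell events counted for the yeast strain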
# MEP2-GFP yeast: yeast TOR pathway MEP2-GFP modulation. S. cerevisiae MEP2-GFP strain, flow cytometry GFP, 3 h; 100% = DMSO control level. GFP response vs DMSO, % at 10 µM. hit rate 0.51% among 330,000. AID 2016;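 active means GFP response versus DMSO above a set limit, roughly screen mean plus 3 SD, cut at about 180% in these data; inconclusive means fewer than 70 cells counted for a yeast strain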;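 further: median GFP fluorescence of the barcode-gated MEP2-GFP cells per well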
# RPL19A-GFP yeast: yeast TOR pathway RPL19A-GFP modulation; percent response vs DMSO, % at 10 µM; hit rate 0.3% among 330,000; S. cerevisiae RPL19A-GFP strain, flow cytometry, 3 h; hits give low values; AID 2025;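 active means percent response vs DMSO below 50%; inconclusive means fewer than 70 events counted for the yeast strain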;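 further: median channel GFP fluorescence of the barcoded RPL19A-GFP strain; ratio of sample median GFP to plate DMSO average so 100% = DMSO; lower means less RPL19A-GFP as with rapamycin TOR inhibition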
# CIT2 TOR yeast: alters CIT2-GFP fluorescence in TOR pathway yeast screen; S. cerevisiae CIT2-GFP strain, flow cytometry, 3 h; 100 means same as DMSO wells; GFP response vs DMSO, % at 10 µM; hit rate 0.065% among 320,000; AID 2029;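 active means GFP response relative to DMSO above a set limit, near the screen mean plus 3 SD, cut at about 150% in these data; inconclusive means Fewer than 70 cells measured for a yeast strain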;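 further: ratio of well median GFP fluorescence to mean of DMSO wells on the plate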
# Myeloid diff MLP: compounds promoting myeloid differentiation | AID 624256 | ER-HoxA9 myeloid progenitors, lysozyme-GFP differentiation, flow cytometry | hit rate 1% among 360,000 | calls only at 10 µM;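 active means normalized GFP-positive differentiation at or above the plate's own cutoff, the solvent-only control mean plus 3 SD; inconclusive means no clear call, values can overlap the other calls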;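 further: cells exposed to compound for four days before flow analysis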
# AGP1 TOR yeast: yeast TOR pathway AGP1-GFP modulation | S. cerevisiae AGP1-GFP multiplex flow cytometry, 3 h; GFP as percent of DMSO wells | GFP response vs DMSO, % at 10 µM | hit rate 0.02% among 320,000;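 active means GFP response relative to DMSO above a set limit, near screen average plus 3 SD, cut at about 150% in these data; inconclusive means fewer than 70 cells counted for the yeast strain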;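 further: median GFP channel fluorescence of the gated AGP1 strain per well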
# * = called active by the depositor; i = inactive; u = inconclusive; x = not tested or not shown; + = active, no number; [ ] = dose if it differs, or a comment. Compounds with a hit are over-represented: about 1.8% of the library has one in this group of screens.
SMILES,LAP4-GFP MLPCN,MEP2-GFP yeast,RPL19A-GFP yeast,CIT2 TOR yeast,Myeloid diff MLP,AGP1 TOR yeast
COc1ccccc1N=c1oc2cc(O)ccc2cc1C(N)=O,94,298*[may fluoresce violet],15*[may fluoresce violet],u,i,u
O=C(CCS(=O)(=O)c1ccc(Br)s1)NC1CCCCCC1,74,448*[may fluoresce violet],61,u,i,23
COc1cc(-c2nc(-c3ccc(NC(=O)c4ccc5c(c4)OCO5)cc3)no2)cc(OC)c1OC,96,96,98,89,i,93
O=C(NCCCCNC(=O)c1ccc(Cl)s1)c1ccc(Cl)s1,112,103,100,92,i,106
Cc1ccc(NC(=O)c2noc3c2CCc2ccccc2-3)cc1,102,104,105,103,i,103
CC1=CC(C)(C)N(C(=O)CSc2nnc(N)s2)c2c(C)cc(C)cc21,x,x,x,x,i,x
CCc1nc(N)nc(N)c1-c1ccc(Cl)cc1,113,90,104,114,+,91
Cc1ccc(C)c(S(=O)(=O)N2CCN(C(=O)Cc3ccccc3)CC2)c1,97,89,85,82,i,90
Cc1cc(C)cc(Nc2ccc(C(=O)O)cc2[N+](=O)[O-])c1,85,106,106,118,i,106
Cc1nn(CC(=O)N2CCN(C)CC2)c(=O)c2c1sc1ccccc12,98,101,100,104,i,98
COc1ccc(C(=O)N/C(=C\c2cn(C)c3ccccc23)C(=O)NCCCn2ccnc2)cc1,91,181*[may fluoresce violet],61,u,i,u
NNc1ncnc2scc(-c3ccc(Cl)cc3)c12,99,105,99,101,+,102
O=C(CCc1nnc2ccc(NCc3ccco3)nn12)N1CCCCC1,123,112,111,112,+,128
CCCN1CCc2c(sc(NC(=O)c3ccc(S(=O)(=O)N4CCN(C(=O)OCC)CC4)cc3)c2C(N)=O)C1,107,106,100,96,+,103
Cc1noc(/C=C/c2cccnc2)c1[N+](=O)[O-],161*,92,87,90,i,84
Clc1ccc(C2[C@H]3CN(Cc4cccnc4)[C@H](c4ccccc4)C34CC2(c2cccnc2)C4)cn1 (stereo partly specified),95,98,96,97,+,101
COc1ccc(NC(=S)N2CCN(C(c3ccccc3)c3ccccc3)CC2)c(OC)c1,102,100,102,99,i,105
CC(c1ccc(F)cc1)n1cc(C(=O)NCc2ccccn2)nn1 (stereo unspecified),100,105,104,107,i,103
Cc1oc(-c2cccc(Cl)c2)nc1CN1CCC(C(=O)NCCCN2CC(C)CC(C)C2)CC1 (stereo unspecified),75,190*[may fluoresce violet],17*[may fluoresce violet],u,x,u
CCN(CC)C(=O)CCn1nc(-c2ccc(C)cc2)c2ccccc2c1=O,97,97,104,95,i,99
COc1ccccc1S(=O)(=O)CC(O)COc1ccccc1Cl (stereo unspecified),107,116,95,150*[may fluoresce green],i,118
N#Cc1c(C(F)(F)F)cc(-c2ccccc2)nc1SCc1nc(N)nc(N2CCOCC2)n1,x,112,99,91,+,103
CC(C)CCC(O)(c1ccccc1)C(CN1CCOCC1)c1ccccc1 (stereo unspecified),101,121,99,106,i,109
COc1ccc(N2C(=O)CC(N3CCN(Cc4ccc5c(c4)OCO5)CC3)C2=O)cc1 (stereo unspecified),109,94,98,93,i,99
Cc1ccc(C=C2C(Cl)=C(Cl)C(Cl)=C2Cl)cc1,155*,95,97,86,x,88
SMILES,LAP4-GFP MLPCN,MEP2-GFP yeast,RPL19A-GFP yeast,CIT2 TOR yeast,Myeloid diff MLP,AGP1 TOR yeast
CC(C)C(=O)NC(c1ccco1)c1ccc2cccnc2c1O (stereo unspecified),103,99,98,114,u,99
Cc1ccc(N(C(=O)CNC(=O)c2ccco2)C(C(=O)NC2CCCCC2)c2cccnc2)c(C)c1 (stereo unspecified),91,111,95,106,i,94
N#C/C(=C\c1cccc(Oc2ccccc2)c1)C(=O)N1CCOCC1,155*,77,87,70,i,86
CCOc1ccc(OCCSc2nnnn2C2CCCCC2)cc1,96,103,99,100,i,99
COc1ccc(N(CC(=O)Nc2cc(Cl)ccc2OC)S(=O)(=O)c2c(C)noc2C)cc1,107,103,101,104,+,106
O=C(CCl)N1N=C(c2ccco2)CC1c1ccco1 (stereo unspecified),98,105,104,96,u,75
Cc1cc(C(O)c2ncc(-c3ccc(Oc4ccccc4)cc3)[nH]2)ccc1F (stereo unspecified),x,x,x,x,i,x
CN(C)S(=O)(=O)c1cccc(NC(=O)c2cccc(NS(=O)(=O)c3ccccc3)c2)c1,110,104,102,100,i,100
CC(NC(=O)Nc1ccccc1O)(C(F)(F)F)C(F)(F)F,96,108,97,113,+,103
O=[N+]([O-])c1cc([N+](=O)[O-])c(Oc2ccc(Cl)c3cccnc23)cc1NN1CCCCC1,110,101,102,103,+,103
Cc1cc(N2CCCC2)ccc1/C=N/n1cnnc1,112,104,102,99,+,107
Cc1ccc(C(=O)NC(=S)/C=C2\N(C)c3ccccc3C2(C)C)cc1,100,113,104,104,+,98
CCCN(CCC)C(=O)CSc1nc2n[nH]c(C)c2c(=N)n1-c1ccc(OCC)cc1,94,100,97,102,i,102
O=S(=O)(Nc1nc2c(s1)CCCC2)c1ccc2ccccc2c1,94,97,96,104,i,99
C=CCNC(=S)N/N=C/c1ccc(-c2cccc([N+](=O)[O-])c2)o1,92,107,107,105,i,99
COc1cc(/C=C(\C#N)C(=O)N2CCOCC2)cc(Br)c1O,98,90,97,92,i,93
Cc1ccc(O)c(C(=O)c2cc(C#N)c(=O)n(-c3c(C)n(C)n(-c4ccccc4)c3=O)c2)c1,106,106,107,117,+,109
COc1ccccc1N(CC(=O)NCc1ccccc1C)S(=O)(=O)c1ccc(C)cc1,u,206*[may fluoresce red and violet],u,u,i,u
O=C(NCCCN1CCOCC1)c1cccc(S(=O)(=O)N2CCOCC2)c1,+[may fluoresce green],+[may fluoresce green],i,+[may fluoresce green],i,+[may fluoresce green]
COc1ccc(N(CC(=O)NCc2ccc(F)cc2)C(=O)c2snc(C(N)=O)c2N)cc1,97,104,101,104,i,105
COc1ccccc1N1CCN(CC(O)c2c(C)[nH]c3ccccc23)CC1 (stereo unspecified),100,108,104,100,i,102
Cc1ccc(S(=O)(=O)N2CCC(C(=O)Nc3ccc(S(=O)(=O)N4CCOCC4)cc3)CC2)cc1,x,x,x,x,i,x
CC(=O)Oc1ccccc1C(=O)N1CCN(S(=O)(=O)c2ccc3ccccc3c2)CC1,93,95,93,104,i,97
